Cruzain inh Det = blocks cruzain activity in presence of Triton detergent. Potency, µM, without a hit: max response, negative = inhibition, most hits filed as inhibitors. P25779. AID 1478. actives 0.43% (n = 200,000). purified cruzain, Z-FR-AMC fluorescence, 0.01% Triton;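 further: plate controls were neutral wells for no effect and buffer without enzyme for full effect; nearly all actives have a fitted effect of over 40% in size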
Target sequence (P25779 123-467 limits assumed): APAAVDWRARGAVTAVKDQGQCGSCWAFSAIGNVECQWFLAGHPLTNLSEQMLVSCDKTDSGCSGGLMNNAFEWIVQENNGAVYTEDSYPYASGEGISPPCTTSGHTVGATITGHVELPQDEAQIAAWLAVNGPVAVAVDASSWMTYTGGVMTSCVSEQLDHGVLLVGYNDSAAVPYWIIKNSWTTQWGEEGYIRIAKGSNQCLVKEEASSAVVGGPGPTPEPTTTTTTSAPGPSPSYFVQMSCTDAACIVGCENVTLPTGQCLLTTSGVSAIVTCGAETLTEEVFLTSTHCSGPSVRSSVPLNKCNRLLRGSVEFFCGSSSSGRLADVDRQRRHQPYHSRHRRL
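Purified cruzain (1.5 nM final) was preincubated with compounds for 15 min at room temperature in 100 mM sodium acetate pH 5.5, 5 mM DTT, 0.01% Triton X-100. Reaction started with 2 uM Z-FR-AMC; AMC fluorescence change over 60 s gave activity.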
Cruzain noTriton = blocks cruzain activity in detergent-free assay; Potency, µM, without a hit: max response, negative = inhibition, actives largely listed as inhibitors; actives 2.3% (n = 200,000); purified cruzain, Z-FR-AMC fluorescence, no detergent; P25779;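 further: plate controls were enzyme without inhibitor for no effect and buffer without enzyme for full effect; nearly all actives have a fitted effect of over 40% in size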
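Detergent-free condition (0.00005% Triton X-100) in acetate buffer pH 5.5 with DTT. 1.5 nM enzyme and compound were pre-mixed 15 min, then 2 uM Z-FR-AMC substrate added; reaction progress from fluorescence change between first and third reads (60 s).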
* = called active by the depositor; ? = inconclusive. The list is not random: actives were taken first. Their share in the collection is about 2.6%. The call rests on the fitted dose curve; in most records, active means well fitted curve in the direction sought with a large enough effect; inconclusive means small, poorly fitted or top-dose-only effect, or another doubt; inactive means no such curve, though single readings can be large; an effect the other way counts as inactive or inconclusive. Potency means the concentration at half of the fitted maximal effect.

SMILES	Cruzain inh Det	Cruzain noTriton
O=[N+]([O-])c1cc(-n2cnnn2)ccc1N1CCC(Cc2ccccc2)CC1	-5%	25µM*
CC(=O)c1cccc(NC(=O)CC(c2ccc(C)cc2)N2Cc3ccccc3C2=O)c1 (stereo not drawn)	-6%	-7%
O=C(COc1ccc(Cl)cc1)Nc1ccccc1C(=O)OCc1cc(=O)n2ccsc2n1	0%	0%
CC1CCN(C(=O)CN2CCSc3ccc(S(=O)(=O)N(C)C)cc32)CC1	-3%	8%
Cc1cc(N/N=C/c2c(O)ccc3ccccc23)nc(-c2ccccc2O)n1	0%	16µM*
COc1ccc(OC)c(C(=O)CN2CCN(S(=O)(=O)c3ccc(Br)cc3)CC2)c1	2%	25µM*
CCOC(=O)c1ccc(NC(=O)CC2S/C(=N/N=C/c3c[nH]c4ccccc34)NC2=O)cc1 (stereo not drawn)	-2%	?
O=c1c2[nH]c3ccc(F)cc3c2ncn1CCCN1CCOCC1	1%	-2%
Cc1ccc(-c2nnn(CC(=O)N(c3ccccc3F)C(C(=O)NC3CCCC3)c3ccco3)n2)o1 (stereo not drawn)	1%	3%
CN(Cc1ccc(F)cc1)S(=O)(=O)c1nnc(NC(=O)c2ccc(F)cc2)s1	-3%	16µM*
O=C(N/N=C\c1ccc(-c2ccc([N+](=O)[O-])cc2)o1)c1ccc2c(c1)OCO2	-1%	7.9µM*
COc1cc(NC(=O)C2CCN(S(=O)(=O)c3c(C)noc3/C=C/c3cccs3)CC2)cc(OC)c1	-2%	16µM*
COc1ccccc1CNC(=O)CCCn1nc(C)c2sc3ccccc3c2c1=O	-4%	10µM*
COc1cccc(-n2cc(C(=O)NCCc3cccc(C)c3)c3ccccc3c2=O)c1	-4%	14%
CCOC(=O)c1ccc(NC(=O)Cn2nc(C)c3nn(-c4ccc(Cl)cc4)c(C)c3c2=O)cc1	0%	9%
CCOC(=O)c1[nH]c2ccc(OC)cc2c1NC(=O)c1nonc1C	6%	4%
Cc1ccccc1-n1c(C)cc(/C=C2/C(=O)NC(=O)N(Cc3ccco3)C2=O)c1C	-8%	4%
O=C1/C(=C/c2ccccc2)Nc2ccccc21	-5%	-11%
COc1cc(OC)c(NC2(c3ccccc3)C(=O)c3ccccc3C2=O)cc1Cl	-5%	-2%
CCN(CC)CCCNC(=O)CSc1nc(-c2ccc(OC)cc2)cc(C(F)(F)F)n1	-21%	?
COc1cccc(CNCCSc2nnnn2-c2ccccc2)c1OC	0%	-3%
COc1cccc(-n2c(SCC(=O)Nc3sc4c(c3C(N)=O)CCC4)nc3ccccc3c2=O)c1	2%	25µM*
CNC(=O)[C@H]1O[C@H](n2cnc3c(NCc4cccc(I)c4)ncnc32)[C@@H](O)[C@@H]1O	0%	?
CCNc1nc(SC)nc(N(C#N)CC(=O)OC)n1	14µM*	13µM*
O=C(Cn1ncc2c(Cl)cccc21)NCc1cccc(Br)c1	-3%	-1%
SMILES	Cruzain inh Det	Cruzain noTriton
Cc1cc(=O)oc2cc(OCc3ccc(C(=O)N4CCN(c5ccccc5)CC4)cc3)ccc12	-5%	-28%
Cc1ccc(C(=O)NCC(c2ccco2)S(=O)(=O)c2ccc(Cl)cc2)cc1C (stereo not drawn)	-3%	-13%
COc1ccc(OC)c(NC(=O)CN2CCCN(Cc3ccccc3Cl)S2(=O)=O)c1	0%	9%
Cc1ccc(C(=O)COC(=O)c2ccccc2NC(=O)c2ccccc2)cc1[N+](=O)[O-]	-3%	?
CCOc1ccc(NC(=O)C(=O)NCC(c2cccnc2)N2CCc3ccccc32)cc1 (stereo not drawn)	-1%	-7%
COc1ccccc1/C=C(/CC(=O)NCc1ccc2c(c1)OCO2)c1nc2ccccc2s1	-4%	16µM*
Cc1nc(Nc2cccc(C(F)(F)F)c2)nc2c1C(=O)CC(C)C2 (stereo not drawn)	5%	16µM*
CCc1cc(=O)oc2cc(C)c(CN3CCCC3)c(O)c12	-11%	7%
Cc1ccc(C)c2[nH]c(=O)c(CN(Cc3ccc4c(c3)OCO4)Cc3nnnn3Cc3ccco3)cc12	-1%	-7%
COC(=O)c1nn(-c2ccccc2)c(Cl)c1/C=N/OCc1ccc(Cl)cc1Cl	-3%	2%
Cc1ccccc1OC(=O)CSc1nnc(-c2ccc(F)cc2)o1	-3%	-5%
O=C(Nc1ccc2c(c1)CCC2)c1cccc(S(=O)(=O)N2CCN(c3ccccc3)CC2)c1	1%	25µM*
O=C(O)CSSCC(=O)O	4%	1%
CCOC(=O)c1cc(C)n(CC2CCC(C(=O)Nc3ccc(C)cc3)CC2)c1C (stereo not drawn)	-8%	6%
CCCCN(C)C(=O)c1ccc2c(c1)N(Cc1cccc(F)c1)C(=O)c1ccccc1S2	-6%	12%
O=C(CSc1nc2ccccc2s1)N1CCCCC1	-3%	-6%
Cc1nn2c(=O)cc(COC(=O)c3ccccc3NC(=O)C3CCCCC3)nc2s1	1%	19%
COc1ccccc1OCCn1c(NC(=O)c2ccccc2Cl)nc2ccccc21	-6%	20µM*
O=C(CSc1nc2c(sc3ccccc32)c(=O)n1CCc1ccccc1)NCc1ccco1	0%	5µM*
Cn1c(=O)c(-c2ccc(Cl)cc2)nc2cnc(N3CCNCC3)nc21	-3%	?
O=C1/C(=C/c2cccc(F)c2)CSc2sccc21	-2%	-2%
CCSc1nnc([C@@H](N)Cc2c[nH]c3ccccc23)o1	2%	7%
COc1ccc(C(=O)Nc2ccc(OC)c(OC)c2)cc1	-3%	-12%
COc1ccc(NCc2cc3cc4c(cc3n(CC(=O)Nc3cc(C)cc(C)c3)c2=O)OCO4)cc1	-5%	?
Cc1ccc(N=Nc2c(O)ccc3cc(S(=O)(=O)O)ccc23)cc1	-14%	?
SMILES	Cruzain inh Det	Cruzain noTriton
O=C(c1ccc(-c2ccc([N+](=O)[O-])cc2)o1)N1CCCCC1	-7%	-5%
O=C(CSc1oc(-c2ccccc2)nc1S(=O)(=O)c1ccc(Cl)cc1)c1ccccc1	-8%	?
COC(=O)c1cccc(C23CC4(C2)[C@H](CN(Cc2ccc(-c5ccccc5)cc2)[C@@H]4c2ccccc2)C3c2ccc(Cl)nc2)c1 (stereo partly drawn)	2%	7.9µM*
COc1cccc(/C=C(\C#N)c2nc3ccc(C)cc3[nH]2)c1	-2%	?
COc1ccc(S(=O)(=O)c2c(Nc3c(C)cccc3C)sc(C(=O)c3ccc(F)cc3)c2N)cc1	5%	6.3µM*
COc1cc(Nc2nc3ccccc3c3nnc(C)n23)cc(OC)c1	-10%	?
Cc1nn2c(C)c(C(=O)NCC(C)c3ccccc3)cnc2c1-c1ccccc1 (stereo not drawn)	-7%	-5%
O=C(NC1CCCCC1)N1CCC(c2nc3ccccc3[nH]2)CC1	0%	0%
Cc1c(/C=N/NC(=O)c2ccc(O)cc2)c2ccccn2c1C(=O)c1ccc(F)cc1	-3%	?
Cc1ccc(NC(=O)Cn2c(=O)n(Cc3nc(-c4ccccc4)no3)c(=O)c3cc4c(cc32)OCO4)cc1F	-3%	13µM*
CCCCNC(=O)CSc1nc2ccccc2c(=O)n1Cc1ccc2c(c1)OCO2	6%	20µM*
COc1ccc2c(c1)c(CC(=O)Nc1ccccc1OC)c(C)n2C(=O)c1ccc(Cl)cc1	-6%	16µM*
CCn1c(CNC(=O)Cc2ccc(OC)cc2)nnc1SCC(=O)Nc1nccs1	5%	-7%
O=C(NNc1nc2ccc(Cl)cc2s1)c1cc(-c2cccs2)nc2ccccc12	2%	7.9µM*
CNC(=O)c1ccccc1NC(=O)c1c(O)c2c([nH]c1=O)CCCC2	-1%	?
Nc1nc2c(nc(Br)n2C2OC(CO)C(O)C2O)c(=O)[nH]1 (stereo not drawn)	0%	-1%
